The text below walks through data of PubChem BioAssay (NCI).

Compounds without any hit were thinned out: in the full panel of roughly 83,000, 20% have a hit.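 How to read the values: 0–100, growth inhibition (40 = 60% inhibited); 0, no net growth; -100 to 0, cell death (-40 = 40% of starting cells died; -100 = all dead).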 A number with no mark means an inactive call. The source made the active and inactive calls. The calls were made as follows: active = growth percent below 10; inactive = the rest.

Common to all, as to assay: NCI-60 one-dose screen, 48 h (100 = growth as untreated, 0 = no growth, -100 = all killed)
What all share (details): 10 µM

For experiment [1], the system named is T-47D breast.
The subject of experiment [2] is BT-549 breast.
The subject of experiment [3] is MDA-MB-435 melanoma.
Experiment [4] concerns SW-620 colon.
The test system of experiment [5] is MCF7 breast.
The subject of experiment [6] is HCT-116 colon.
The subject of experiment [7] is HCC-2998 colon.
For experiment [8], the system named is KM12 colon.

As for `O=[N+]([O-])c1ccc2ncccc2c1Cl`, the growth in experiment [1] is 68.7%; in experiment [2], 43.6%; in experiment [3] it was -36.9% (active); in experiment [4] it was 14.5%; in experiment [5], 13.4%; in experiment [6], 5.31% (active). The growth in experiment [7] is 106%.
Consider `CC(=O)C1N=NCC1c1ccccc1` (configuration not stated), for which the growth is 104% in experiment [1]; 105% in experiment [2]; 108% in experiment [3]; 101% in experiment [4]; 95.7% in experiment [5]; 100% in experiment [6]. Further, the growth in experiment [7] was 102%.
For the compound `COc1cc(-c2nn(-c3ccc(NC(=O)NCCNS(=O)(=O)c4ccc(F)cc4)cc3)cc2-c2ccncc2)ccc1Cl`, the growth in experiment [1] was 34.8%; in experiment [2], -3.98% (active); in experiment [3] it was -0.232% (active); in experiment [4] it was 18.3%; in experiment [5] it was 6.49% (active); in experiment [6], -3.49% (active). The values for the growth in experiment [7] and in experiment [8] were 6.84% (active) and 2.84% (active), respectively.
As for `CCc1c2c(nc3ccc(OC(=O)N4CCC(N5CCCCC5)CC4)cc13)-c1cc3c(c(=O)n1C2)COC(=O)[C@]3(O)CC`, the growth was 25.1% in experiment [1]; 22.1% in experiment [2]; 34.2% in experiment [3]; 41.4% in experiment [4]; 3.64% (active) in experiment [5]; 22% in experiment [6]. Besides, the results for the growth in experiment [7] and in experiment [8] were 28.2% and 53.1%, respectively.
On to `COc1ccc(-c2nn(-c3cccc(Cl)c3)cc2-c2cc(-c3cccs3)[nH]c(=S)n2)cc1`, for which the growth was 41.6% in experiment [1]; 46.7% in experiment [2]; 33.5% in experiment [3]; 61.4% in experiment [4]; 34.1% in experiment [5]; 20.4% in experiment [6]. Moreover, the growth is 37.4% in experiment [7] and 27.5% in experiment [8].
On to `O=C1c2ccccc2C(=O)N1CCCCNc1ccccc1`, for which the growth was 124% in experiment [1]; 61.7% in experiment [2]; 118% in experiment [3]; 105% in experiment [4]; 111% in experiment [5]; 97.5% in experiment [6]. In addition, the growth in experiment [7] was 108%; in experiment [8], 67%.
For `O=C(Nc1ccc(OS(=O)(=O)c2ccccc2)cc1)C1CCCCC1`, the growth in experiment [1] was 85.4%; in experiment [2], 84%; in experiment [3], 100%; in experiment [4], 102%; in experiment [5], 97%; in experiment [6], 72.1%. Further, the growth in experiment [7] was 92.4%; in experiment [8], 88.5%.
As to `O=C1CC(SC(=S)C2CCCC2=O)C(=O)N1` (configuration not stated), the growth is 93.9% in experiment [1]; 100% in experiment [2]; 114% in experiment [3]; 110% in experiment [4]; 90.8% in experiment [5]; 99.2% in experiment [6]. Besides, the figures for the growth in experiment [7] and in experiment [8] were 108% and 103%, respectively.
Turning to `Cc1c(C(N)=O)sc2c1c(=O)n(Cc1ccccc1)c1nnc(-c3ccc(Br)cc3)n21`, the growth was 20.9% in experiment [1]; 22.6% in experiment [2]; 39% in experiment [3]; 33.1% in experiment [4]; 21.5% in experiment [5]; 12.4% in experiment [6]. Further, the growth was 25% in experiment [7] and 25.6% in experiment [8].
Take `CC(=O)[C@@]12O[C@](C)(c3ccccc3)O[C@@H]1CC1C3CCC4=CC(=O)CC[C@]4(C)C3CC[C@@]12C` (some centres not stated): the growth in experiment [1] is 74.3%; in experiment [2], 79.7%; in experiment [3], 77.8%; in experiment [4], 83.3%; in experiment [5], 59%; in experiment [6], 48.2%. Besides, the growth in experiment [7] was 79.3%; in experiment [8], 70.8%.
Take `CC(C)c1cc(N=O)cc(C(C)C)c1O`: the growth is 108% in experiment [1]; 111% in experiment [2]; 109% in experiment [3]; 100% in experiment [4]; 103% in experiment [5]; 110% in experiment [6]. Moreover, the growth in experiment [7] is 104%; in experiment [8] it was 111%.
`COc1ccc2cc(-c3nc4ccccc4s3)c(Cl)nc2c1OC`: the growth in experiment [1] was 91.2%; in experiment [2] it was 114%; in experiment [3] it was 110%; in experiment [4], 93.8%; in experiment [5], 92.9%; in experiment [6], 108%. Moreover, the growth in experiment [7] was 105%; in experiment [8], 101%.
As to `CCOC(=O)c1cc(C(=O)c2cc(OC)c(OC)c(OC)c2)n2ccc(-c3cc[n+](CC(=O)c4cc(OC)c(OC)c(OC)c4)cc3)cc12`, the growth was 50.1% in experiment [1]; -10.9% (active) in experiment [2]; 68.7% in experiment [3]; -64.8% (active) in experiment [4]; -29.3% (active) in experiment [5]; -61.2% (active) in experiment [6]. For the same compound, the values for the growth in experiment [7] and in experiment [8] were 109% and 45.3%, respectively.
As for `CC(=O)N[C@H](C(=O)N[C@@H](CCCNC(=N)N)C(=O)N[C@@H](CCCCN)C(=O)N[C@@H](CCCNC(=N)N)C(=O)NC(C(=O)N[C@@H](CC(C)C)C(=O)N[C@@H](CCCNC(=N)N)C(=O)N[C@@]1(C)CCC/C=C\CCC[C@@](C)(C(=O)N[C@@H](CCCNC(=N)N)C(=O)N[C@@H](CCC(=O)O)C(=O)N[C@@H](CC(C)C)C(=O)N[C@H](C(=O)N[C@@H](CCC(=O)O)C(N)=O)C(C)C)NC(=O)[C@H](CCC(N)=O)NC(=O)[C@H](CC(C)C)NC(=O)[C@H](CC(C)C)NC1=O)[C@@H](C)O)C(C)C` (some centres not stated), the growth was -53.4% (active) in experiment [1]; -79.7% (active) in experiment [2]; -12.1% (active) in experiment [3]; 22.4% in experiment [4]; -79.8% (active) in experiment [5]; 18.9% in experiment [6]. The values for the growth in experiment [7] and in experiment [8] were 51.3% and -40.8% (active), respectively.
On to `CC(C)N(CCOc1ccc(-c2nc3sccn3c2-c2ccnc(S(C)(=O)=O)n2)cc1)C(C)C`, for which the growth was 105% in experiment [1]; 90.8% in experiment [2]; 92.6% in experiment [3]; 78.2% in experiment [4]; 82.5% in experiment [5]; 61.5% in experiment [6]. Moreover, the growth in experiment [7] was 88%; in experiment [8], 90.4%.
In the case of `CCn1c(SCCc2ccccc2)nnc1-c1nn(-c2ccc(Cl)cc2Cl)c(-c2ccc(Cl)cc2)c1C`, the growth in experiment [1] is 42.2%; in experiment [2], 93.4%; in experiment [3], 83.2%; in experiment [4], 83.3%; in experiment [5] it was 58.7%; in experiment [6], 39.1%. The growth in experiment [7] is 110%; in experiment [8], 69.5%.
Take `CCCCCCCCCCCCCCCCCC[n+]1ccc2c(C)c3c(c(C)c2c1)c1cc(O)ccc1n3CC`: the growth is 23.5% in experiment [1]; -11% (active) in experiment [2]; -53.4% (active) in experiment [3]; 13.3% in experiment [4]; 28.3% in experiment [5]; 7.88% (active) in experiment [6]. Besides, the values for the growth in experiment [7] and in experiment [8] were 31.5% and 10.8%, respectively.
Regarding `CNS(=O)(=O)Oc1ccc(-c2ccc3occc3c2)cc1`, the growth in experiment [1] is 89.1%; in experiment [2], 91.5%; in experiment [3] it was 100%; in experiment [4], 102%; in experiment [5], 111%; in experiment [6] it was 95.5%. Moreover, the growth in experiment [7] is 96.5%; in experiment [8], 99%.
For the compound `COc1ccc(Nc2cnc3cc(NS(=O)(=O)c4ccc(C)cc4)ccc3n2)cc1`, the growth is 94.4% in experiment [1]; 98.1% in experiment [2]; 4.57% (active) in experiment [3]; 59.9% in experiment [4]; 61.6% in experiment [5]; 79.6% in experiment [6]. Moreover, the results for the growth in experiment [7] and in experiment [8] were 93.6% and 71.3%, respectively.
`CS(=O)(=O)c1nccc(-c2c(-c3cccc(OCc4ccccc4)c3)nc3sccn23)n1`: the growth is 65% in experiment [1]; 54.9% in experiment [2]; 78.5% in experiment [3]; 47.1% in experiment [4]; 77.4% in experiment [5]; 58.3% in experiment [6]. Besides, the growth in experiment [7] was 32.4%; in experiment [8], 50.7%.
For the compound `CCn1cc(C(=O)O)c(=O)c2cc(F)c(N3CCNCC3)cc21`, the growth in experiment [1] is 124%; in experiment [2], 110%; in experiment [3], 107%; in experiment [4] it was 103%; in experiment [5], 107%; in experiment [6], 115%. The growth in experiment [7] was 110%; in experiment [8], 103%.
Regarding `OCC1OC(n2ccc3c(NO)ncnc32)C(O)C1O` (configuration not stated), the growth in experiment [1] was -18.9% (active); in experiment [2] it was -31.5% (active); in experiment [3] it was -54.5% (active); in experiment [4], -3.1% (active); in experiment [5] it was -0.414% (active); in experiment [6] it was -33.1% (active). Moreover, the growth in experiment [7] is -38.7% (active); in experiment [8], -26.6% (active).
Turning to `CNS(=O)(=O)Oc1ccc(-c2sc3cc(OS(=O)(=O)NC)ccc3c2C(=O)c2ccc(OCCN3CCCCC3)cc2)cc1`, the growth in experiment [1] is 60.8%; in experiment [2], 73.7%; in experiment [3], 70%; in experiment [4], 65.1%; in experiment [5], 30.5%; in experiment [6] it was 33.4%. In addition, the growth was 93.8% in experiment [7] and 80.2% in experiment [8].
Consider `O=C1C=C(Nc2cccc(Br)c2)c2ccccc2C1=O`, for which the growth in experiment [1] is 102%; in experiment [2] it was 14.7%; in experiment [3], -25.2% (active); in experiment [4], 29.7%; in experiment [5], 21%; in experiment [6] it was 52%. Further, the results for the growth in experiment [7] and in experiment [8] were 75.5% and 32.6%, respectively.
For `O=C(O)c1ccc(-n2cc(CNc3ccc(Oc4ccccc4)cc3)c(-c3ccccc3)n2)cc1`, the growth in experiment [1] is 75%; in experiment [2], 83.1%; in experiment [3] it was 94.2%; in experiment [4], 99.4%; in experiment [5], 85.4%; in experiment [6] it was 88.5%. Also, the values for the growth in experiment [7] and in experiment [8] were 120% and 80.3%, respectively.
In the case of `COc1cc(-c2nn(-c3cccc(NC(=O)NCCNC(=O)c4cccc(C(F)(F)F)c4)c3)cc2-c2ccncc2)ccc1Cl`, the growth is 52.7% in experiment [1]; 14.2% in experiment [2]; -41.6% (active) in experiment [3]; 36.1% in experiment [4]; 12.7% in experiment [5]; 24.4% in experiment [6]. The values for the growth in experiment [7] and in experiment [8] were 67.3% and 18.9%, respectively.
Consider `Cc1cc(=O)n2nnc3cc(Cl)c(Cl)cc3n12`, for which the growth in experiment [1] was 76.3%; in experiment [2] it was 114%; in experiment [3], 103%; in experiment [4] it was 23.4%; in experiment [5], 96.3%; in experiment [6], 91.8%. Further, the results for the growth in experiment [7] and in experiment [8] were 108% and 109%, respectively.
`COc1ccc(-c2cc(-c3cc(OC)ccc3OC)nc(N)c2C#N)cc1`: the growth in experiment [1] was 54.4%; in experiment [2], 24.7%; in experiment [3], 46.8%; in experiment [4] it was 65.5%; in experiment [5] it was 38.9%; in experiment [6], 35.1%. For the same compound, the figures for the growth in experiment [7] and in experiment [8] were 76.6% and 71.7%, respectively.
